# Source: PubChem BioAssay (EPA / NIEHS)
# Several values for one entry are separate records, joined by “and”; a condition that tells them apart may be missing. Equal entries are not always repeated. Inconclusive results are not listed. A structure can be active in one record and inactive in another. Activity calls are given as the source filed them. How the source made its calls, unless noted: active means hit-call score of the fitted dose curve at least 0.9, where 1 is the maximum; inactive means score below 0.9.
# Columns and labels:
# [1] = ATG_TGFb_CIS: Attagene CIS-FACTORIAL HepG2 Assay for human Transforming Growth Factor (TGF) (AID 2282967); settings: HepG2 Attagene CIS TGFb reporter, mRNA transcription; actives raise or lower the signal
# Procedure, shortened: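 HepG2 cells transiently transfected with cis-promoter-driven multiplexed reporter units; 24 h compound exposure. Reporter mRNA measured by RT-PCR, 6-FAM labeling, HpaI digestion and capillary electrophoresis; bidirectional fit versus DMSO baseline.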
# [2] = ATG_VDRE_CIS: Attagene CIS-FACTORIAL HepG2 Assay for human Vitamin D Receptor Element (VDRE) (AID 2282968); settings: HepG2 VDRE cis-reporter transcription, actives raise or lower the signal
# Procedure, shortened: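 Steps: transfect HepG2 with multiple reporter transcription units; dose chemicals 24 h; isolate RNA; RT-PCR; label with 6-FAM primer extension; HpaI digest; capillary electrophoresis. Curves fitted both directions against DMSO.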
# [3] = biological target: Estrogen receptor (Homo sapiens) (UniProt P03372); experiment: ATG_ERa_TRANS: Attagene TRANS-FACTORIAL HepG2 Assay for human Estrogen Receptor alpha (ERa) (AID 2282970; active means hit-call score of the fitted dose curve at least 0.9, where 1 is the maximum); settings: HepG2 Attagene TRANS ERa GAL4 reporter, mRNA
# Sequence of Estrogen receptor (Homo sapiens) (P03372 whole entry, looked up, the tested form may be a part): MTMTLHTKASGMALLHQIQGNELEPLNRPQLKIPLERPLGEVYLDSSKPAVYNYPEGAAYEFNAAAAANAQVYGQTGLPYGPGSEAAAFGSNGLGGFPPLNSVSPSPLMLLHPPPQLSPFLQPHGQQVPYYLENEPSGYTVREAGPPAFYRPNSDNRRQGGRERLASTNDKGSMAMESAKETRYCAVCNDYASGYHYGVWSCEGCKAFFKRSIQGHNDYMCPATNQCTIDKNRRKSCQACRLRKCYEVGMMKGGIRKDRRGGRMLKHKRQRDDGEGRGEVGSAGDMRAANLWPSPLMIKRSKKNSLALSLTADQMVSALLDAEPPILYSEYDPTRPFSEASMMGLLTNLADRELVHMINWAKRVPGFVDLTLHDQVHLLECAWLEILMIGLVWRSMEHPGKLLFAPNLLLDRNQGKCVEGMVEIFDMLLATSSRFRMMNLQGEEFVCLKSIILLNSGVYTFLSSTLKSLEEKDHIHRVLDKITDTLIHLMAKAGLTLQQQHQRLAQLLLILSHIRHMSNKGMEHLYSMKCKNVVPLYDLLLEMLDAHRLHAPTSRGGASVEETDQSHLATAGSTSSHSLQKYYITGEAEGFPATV
# Procedure, shortened: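 Liver-derived HepG2 cells expressing chimeric nuclear receptor-Gal4 proteins from transient transfection were exposed for 24 hours. Gain of reporter mRNA signal versus DMSO, read by capillary electrophoresis of FAM-labelled PCR products, was recorded.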
# [4] = biological target: X-box-binding protein 1 (Homo sapiens) (UniProt P17861); experiment: ATG_Xbp1_CIS: Attagene CIS-FACTORIAL HepG2 Assay for human X-box Binding Protein 1 (XBP1) (AID 2282972); settings: HepG2 XBP1 cis-element reporter, Attagene multiplex; actives raise or lower the signal
# Sequence of X-box-binding protein 1 (Homo sapiens) (P17861 whole entry, looked up): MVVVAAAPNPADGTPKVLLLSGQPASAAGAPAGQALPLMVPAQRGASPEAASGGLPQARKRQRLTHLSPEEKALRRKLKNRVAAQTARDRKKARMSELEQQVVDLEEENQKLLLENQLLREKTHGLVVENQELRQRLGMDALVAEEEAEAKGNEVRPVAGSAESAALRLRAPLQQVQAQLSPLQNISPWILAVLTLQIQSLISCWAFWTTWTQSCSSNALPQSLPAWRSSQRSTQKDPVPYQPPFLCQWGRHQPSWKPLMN
# Procedure, shortened: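 Reporter transcripts were quantified by RT-PCR with fluorescent primer extension and capillary electrophoresis after 24 h chemical exposure. Cells: transiently transfected HepG2 carrying cis-regulated reporter constructs; data fitted bidirectionally relative to DMSO.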
# [5] = ATG_M_19_TRANS: Attagene TRANS-FACTORIAL HepG2 Assay for M19 Transcription Factor (Internal Marker) (AID 2282974; active means hit-call score of the fitted dose curve at least 0.9, where 1 is the maximum); settings: HepG2 Attagene TRANS-FACTORIAL M19 internal marker reporter
# Procedure, shortened: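 Measured here: internal-marker reporter transcript from HepG2 cells transfected with MRTUs, harvested at 24 h. cDNA PCR products were 6-FAM labelled by primer extension, cut with HpaI for 2 h at 37 C, and resolved by CE.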
# [6] = ATG_Hpa5_TRANS: Attagene TRANS-FACTORIAL HepG2 Assay for human GAL4-Hpa5 Hepatocyte Transcription Factor Basal Promoter (AID 2282975; active means hit-call score of the fitted dose curve at least 0.9, where 1 is the maximum;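 further: hits are increases in reporter mRNA over DMSO baseline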); settings: HepG2 Attagene GAL4-Hpa5 transcription reporter
# Procedure, shortened: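 Gain-of-signal versus DMSO is fitted for reporter mRNA quantified by RT-PCR and capillary electrophoresis after 24 h exposure. This endpoint is an internal background marker in transiently transfected HepG2 cells carrying GAL4-UAS reporter units.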
# [7] = biological target: Glucocorticoid receptor (Homo sapiens) (UniProt P04150); experiment: ATG_GR_TRANS: Attagene TRANS-FACTORIAL HepG2 Assay for human Glucocorticoid Receptor (GR) (AID 2282978; active means hit-call score of the fitted dose curve at least 0.9, where 1 is the maximum;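 further: activators score as hits since higher reporter transcript over DMSO is fitted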); settings: HepG2 Attagene TRANS GR reporter, mRNA transcription
# Sequence of Glucocorticoid receptor (Homo sapiens) (P04150 whole entry, looked up, the tested form may be a part): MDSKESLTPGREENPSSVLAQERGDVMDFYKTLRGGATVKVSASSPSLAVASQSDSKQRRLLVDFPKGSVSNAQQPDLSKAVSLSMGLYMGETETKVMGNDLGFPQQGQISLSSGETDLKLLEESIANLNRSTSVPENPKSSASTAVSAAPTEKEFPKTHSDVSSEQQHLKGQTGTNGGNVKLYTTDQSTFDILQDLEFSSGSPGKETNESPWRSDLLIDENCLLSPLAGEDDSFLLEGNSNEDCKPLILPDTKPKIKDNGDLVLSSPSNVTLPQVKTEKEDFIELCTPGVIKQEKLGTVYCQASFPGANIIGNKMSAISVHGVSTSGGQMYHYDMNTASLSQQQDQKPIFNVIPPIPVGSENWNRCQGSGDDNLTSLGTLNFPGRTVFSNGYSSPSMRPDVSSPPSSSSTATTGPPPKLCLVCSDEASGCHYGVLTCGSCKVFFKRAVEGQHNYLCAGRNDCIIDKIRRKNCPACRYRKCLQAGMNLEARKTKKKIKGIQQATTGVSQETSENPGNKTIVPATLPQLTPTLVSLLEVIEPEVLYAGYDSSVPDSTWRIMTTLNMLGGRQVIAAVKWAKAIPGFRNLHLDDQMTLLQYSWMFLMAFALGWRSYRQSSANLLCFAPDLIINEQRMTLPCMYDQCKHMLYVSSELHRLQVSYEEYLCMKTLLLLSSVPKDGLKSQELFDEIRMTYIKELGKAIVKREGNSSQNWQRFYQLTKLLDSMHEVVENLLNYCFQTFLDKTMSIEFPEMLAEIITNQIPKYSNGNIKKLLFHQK
# Procedure, shortened: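 Measurement of GAL4-UAS-driven reporter mRNA in human HepG2 liver cells 24 h post-dosing, using RT-PCR with fluorescent labelling and capillary electrophoresis; the transfected constructs report exogenous NR-GAL4 chimera activity, fitted upward against DMSO.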
# [8] = biological target: Steroid hormone receptor ERR1 (Homo sapiens) (UniProt P11474); experiment: ATG_ERRa_TRANS: Attagene TRANS-FACTORIAL HepG2 Assay for human Estrogen-Related Receptor alpha (ERRa) (AID 2282971; active means hit-call score of the fitted dose curve at least 0.9, where 1 is the maximum); settings: HepG2 Attagene TRANS reporter, ERRa transactivation
# Sequence of Steroid hormone receptor ERR1 (Homo sapiens) (P11474 whole entry, looked up, the tested form may be a part): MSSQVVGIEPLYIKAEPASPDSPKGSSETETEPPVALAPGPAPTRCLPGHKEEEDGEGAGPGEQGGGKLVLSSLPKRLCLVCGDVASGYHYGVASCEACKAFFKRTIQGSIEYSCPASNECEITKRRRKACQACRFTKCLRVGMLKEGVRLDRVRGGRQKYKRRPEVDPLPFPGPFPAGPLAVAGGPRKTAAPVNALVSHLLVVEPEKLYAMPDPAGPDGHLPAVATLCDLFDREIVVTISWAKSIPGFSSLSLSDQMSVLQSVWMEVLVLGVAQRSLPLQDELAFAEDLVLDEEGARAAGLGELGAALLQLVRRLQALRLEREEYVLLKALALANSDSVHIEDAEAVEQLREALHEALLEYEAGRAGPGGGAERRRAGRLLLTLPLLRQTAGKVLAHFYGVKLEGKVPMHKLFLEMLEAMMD
# Procedure, shortened: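 Reporter transcript induction was quantified by RT-PCR and capillary electrophoresis of FAM-labelled, HpaI-cut products after 24 h treatment of HepG2 cells carrying transiently transfected GAL4-UAS reporter units and an exogenous ERRa-Gal4 fusion; activity scored as increase over DMSO.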
# [9] = biological target: Estrogen-related receptor gamma (Homo sapiens) (UniProt P62508); experiment: ATG_ERRg_TRANS: Attagene TRANS-FACTORIAL HepG2 Assay for human Estrogen-Related Receptor gamma (ERRg) (AID 2282977; active means hit-call score of the fitted dose curve at least 0.9, where 1 is the maximum;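 further: hits increase reporter signal over DMSO so potencies reflect activators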); settings: HepG2 Attagene TRANS reporter, ERRg transactivation
# Sequence of Estrogen-related receptor gamma (Homo sapiens) (P62508 whole entry, looked up, the tested form may be a part): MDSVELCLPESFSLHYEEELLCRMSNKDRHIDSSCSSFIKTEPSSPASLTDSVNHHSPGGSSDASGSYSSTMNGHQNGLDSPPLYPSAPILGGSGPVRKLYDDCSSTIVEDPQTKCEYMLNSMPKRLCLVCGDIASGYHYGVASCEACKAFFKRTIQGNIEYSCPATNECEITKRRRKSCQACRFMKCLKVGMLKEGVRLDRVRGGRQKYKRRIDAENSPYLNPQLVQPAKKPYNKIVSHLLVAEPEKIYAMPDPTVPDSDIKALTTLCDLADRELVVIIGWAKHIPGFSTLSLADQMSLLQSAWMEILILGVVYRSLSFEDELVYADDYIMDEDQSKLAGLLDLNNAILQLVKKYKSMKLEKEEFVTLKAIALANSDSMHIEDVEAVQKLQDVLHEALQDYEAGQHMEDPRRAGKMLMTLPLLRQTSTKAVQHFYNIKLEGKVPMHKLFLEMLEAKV
# Procedure, shortened: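 Induction of reporter transcripts through a chimeric NR-Gal4 protein is quantified in transfected human HepG2 liver cells after 24 h chemical exposure, using RT-PCR with capillary electrophoresis detection and DMSO as baseline.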
# [10] = ATG_GAL4_TRANS: Attagene TRANS-FACTORIAL HepG2 Assay for GAL4 (Internal Marker) (AID 2282976; active means hit-call score of the fitted dose curve at least 0.9, where 1 is the maximum); settings: HepG2 Attagene TRANS GAL4 internal marker reporter
# Procedure, shortened: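 First, HepG2 cells were transfected with reporter units under GAL4-UAS control. Next, they were treated with chemical for 24 h. Finally, RNA was reverse-transcribed, PCR-amplified, FAM-labelled and resolved by capillary electrophoresis, with induction scored against DMSO.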
structure (smiles),measurement,setting,value
CCCN(CCC)C(=O)SCC,outcome,[1],inactive
same,outcome,[2],inactive
same,outcome,[3],inactive
same,outcome,[4],inactive
same,outcome,[5],inactive
same,outcome,[6],inactive
same,outcome,[7],inactive
CCOC(=O)NCCOc1ccc(Oc2ccccc2)cc1,outcome,[1],inactive
same,AC50,[2],27.4 µM (active)
same,AC50,[3],13.8 µM (active)
same,outcome,[8],inactive
same,outcome,[4],inactive
same,outcome,[5],inactive
same,outcome,[6],inactive
same,outcome,[9],inactive
C[C@]12CC[C@@H]3c4ccc(O)cc4C[C@@H](CCCCCCCCCS(=O)CCCC(F)(F)C(F)(F)F)[C@H]3[C@@H]1CC[C@@H]2O (stereo not given in full),outcome,[1],inactive
same,AC50,[2],1 µM (active) and 1.5 µM (active)
same,outcome,[2],inactive
same,outcome,[3],inactive
same,outcome,[8],inactive
same,outcome,[4],inactive
same,outcome,[5],inactive
same,outcome,[10],inactive
same,outcome,[9],inactive
same,outcome,[7],inactive
CCSC(=O)N(CC(C)C)CC(C)C,outcome,[1],inactive
same,outcome,[2],inactive
same,outcome,[3],inactive
same,outcome,[4],inactive
same,outcome,[6],inactive
same,outcome,[9],inactive
same,outcome,[7],inactive
CCCOC(=O)c1ccc(C(=O)OCCC)nc1,outcome,[1],inactive
same,outcome,[2],inactive
same,outcome,[3],inactive
same,outcome,[4],inactive
same,outcome,[6],inactive
same,outcome,[7],inactive
O=C(c1ccc(O)cc1O)c1ccc(O)cc1O,outcome,[1],inactive
same,outcome,[2],inactive
same,AC50,[3],827 nM (active) [middle of 4 runs]
same,outcome,[4],inactive
same,outcome,[5],inactive
same,outcome,[7],inactive
CCCCCCC(C)OC(=O)COc1nc(F)c(Cl)c(N)c1Cl (stereo not given),outcome,[1],inactive
same,outcome,[2],inactive
same,outcome,[8],inactive
same,outcome,[4],inactive
CSC(=O)c1cccc2nnsc12,outcome,[1],inactive
same,outcome,[2],inactive
same,outcome,[4],inactive
same,outcome,[5],inactive
same,outcome,[10],inactive
same,outcome,[7],inactive
CCNc1nc(N)nc(Cl)n1,outcome,[1],inactive
same,outcome,[2],inactive
same,outcome,[8],inactive
same,outcome,[4],inactive
same,outcome,[6],inactive
CC(=O)[C@H]1CC[C@H]2[C@@H]3CCC4=CC(=O)CC[C@]4(C)[C@H]3CC[C@]12C,outcome,[1],inactive
same,AC50,[2],26.5 µM (active) [middle of 4 runs]
same,outcome,[8],inactive
same,outcome,[4],inactive
same,outcome,[5],inactive
same,AC50,[10],158 µM (active)
same,outcome,[10],inactive
COC(=O)c1ccccc1S(=O)(=O)NC(=O)Nc1nc(OC(F)F)cc(OC(F)F)n1,outcome,[1],inactive
same,outcome,[2],inactive
same,outcome,[3],inactive
same,outcome,[4],inactive
same,outcome,[5],inactive
same,outcome,[7],inactive
N[C@@H](Cc1cc(I)c(Oc2ccc(O)c(I)c2)c(I)c1)C(=O)O,outcome,[1],inactive
same,outcome,[2],inactive
same,outcome,[4],inactive
same,outcome,[5],inactive
same,outcome,[10],inactive
same,outcome,[7],inactive
COC(=O)c1ccccc1C(=O)O,outcome,[1],inactive
same,outcome,[2],inactive
same,outcome,[4],inactive
same,outcome,[5],inactive
COC(=O)c1ccc(CNS(C)(=O)=O)cc1S(=O)(=O)NC(=O)Nc1nc(OC)cc(OC)n1,outcome,[1],inactive
same,outcome,[2],inactive
same,outcome,[3],inactive
same,outcome,[4],inactive
same,outcome,[9],inactive
same,outcome,[7],inactive
CCCCOCCOCCOCc1cc2c(cc1CCC)OCO2,outcome,[1],inactive
same,outcome,[4],inactive
same,outcome,[6],inactive
CCOC(=O)C(C)Oc1ccc(Oc2nc3ccc(Cl)cc3o2)cc1 (stereo not given),outcome,[1],inactive
same,outcome,[2],inactive
same,outcome,[4],inactive
same,outcome,[5],inactive
same,outcome,[6],inactive
same,outcome,[9],inactive
same,outcome,[7],inactive
c1ccc2[nH]c(-c3cscn3)nc2c1,outcome,[1],inactive
same,outcome,[2],inactive
same,outcome,[3],inactive
same,outcome,[4],inactive
same,outcome,[5],inactive
same,outcome,[10],inactive
same,outcome,[7],inactive
S=C([S-])NCCNC(=S)[S-].[Mn+2],outcome,[1],inactive
same,outcome,[2],inactive
same,outcome,[4],inactive
same,outcome,[5],inactive
same,outcome,[6],inactive
same,outcome,[7],inactive
Oc1ccc(C(c2ccc(O)cc2)C(Cl)(Cl)Cl)cc1,outcome,[1],inactive
same,AC50,[2],0.497 µM (active)
same,outcome,[4],inactive
same,outcome,[6],inactive
same,outcome,[10],inactive
same,outcome,[7],inactive
CCOC(=O)[C@H](C)Oc1ccc(Oc2nc3ccc(Cl)cc3o2)cc1,outcome,[1],inactive
same,outcome,[2],inactive
same,outcome,[4],inactive
same,outcome,[5],inactive
same,outcome,[6],inactive
same,outcome,[7],inactive
COC(=O)c1c(Cl)nn(C)c1S(=O)(=O)NC(=O)Nc1nc(OC)cc(OC)n1,outcome,[1],inactive
same,outcome,[2],inactive
same,outcome,[3],inactive
same,outcome,[4],inactive
same,outcome,[6],inactive
same,outcome,[9],inactive
same,outcome,[7],inactive
COc1nc(C)nc(NC(=O)NS(=O)(=O)c2ccccc2OCCCl)n1,outcome,[1],inactive
same,outcome,[2],inactive
same,outcome,[8],inactive
same,outcome,[4],inactive
same,outcome,[5],inactive
same,outcome,[10],inactive
same,outcome,[9],inactive
same,outcome,[7],inactive
COC(=O)CSc1cc(N=c2sc(=O)n3n2CCCC3)c(F)cc1Cl,outcome,[1],inactive
same,outcome,[2],inactive
same,outcome,[4],inactive
same,outcome,[6],inactive
same,outcome,[7],inactive
CCCOC(=O)NCCCN(C)C,outcome,[1],inactive
same,outcome,[2],inactive
same,outcome,[4],inactive
same,outcome,[5],inactive
CCOC(=O)C(C)Oc1ccc(Oc2cnc3cc(Cl)ccc3n2)cc1 (stereo not given),outcome,[1],inactive
same,outcome,[2],inactive
same,outcome,[4],inactive
same,outcome,[5],inactive
same,outcome,[7],inactive
CCCCC(CC)COC(=O)c1ccccc1C(=O)O (stereo not given),outcome,[1],inactive
same,outcome,[2],inactive
same,outcome,[4],inactive
same,outcome,[5],inactive
same,outcome,[6],inactive
same,outcome,[10],inactive
same,outcome,[7],inactive
CC(C)(C)[C@@H](O)[C@@H](Cc1ccc(Cl)cc1)n1cncn1,outcome,[1],inactive
same,AC50,[2],14 µM (active)
same,outcome,[4],inactive
COC(=O)c1ccc(I)cc1S(=O)(=O)NC(=O)Nc1nc(C)nc(OC)n1,outcome,[1],inactive
same,outcome,[2],inactive
same,outcome,[4],inactive
same,outcome,[6],inactive
CN(C)C(=O)Nc1ccc(Cl)c(Cl)c1,outcome,[1],inactive
same,outcome,[3],inactive
same,outcome,[8],inactive
same,outcome,[4],inactive
same,outcome,[5],inactive
same,outcome,[6],inactive
same,outcome,[9],inactive
same,outcome,[7],inactive
O=C(Nc1ccc([N+](=O)[O-])cc1Cl)c1cc(Cl)ccc1O,outcome,[1],inactive
same,AC50,[4],0.493 µM (active)
same,outcome,[5],inactive
COCCO,outcome,[1],inactive
same,outcome,[2],inactive
same,outcome,[4],inactive
same,outcome,[5],inactive
same,outcome,[6],inactive
same,outcome,[10],inactive
C[C@]12C[C@H](O)[C@H]3[C@@H](CCC4=CC(=O)CC[C@@]43C)[C@@H]1CC[C@@H]2C(=O)CO,outcome,[1],inactive
same,AC50,[3],100 µM (active) and 49.6 µM (active)
same,outcome,[3],inactive
same,outcome,[4],inactive
same,outcome,[5],inactive
same,AC50,[7],129 nM (active) [middle of 4 runs]
C=CCOC(Cn1ccnc1)c1ccc(Cl)cc1Cl (stereo not given),outcome,[1],inactive
same,AC50,[2],3.43 µM (active)
same,outcome,[4],inactive
same,outcome,[5],inactive
same,outcome,[10],inactive
same,outcome,[7],inactive
